Source: PubChem
Most compounds without a hit are left out; they make up all but 10% or so of the library.
LMNA splice mod: LMNA splicing modulation. AID 1487. hit rate 0.01% among 200,000. Potency, µM (doses to about 46.1 µM), for the others: at the highest dose ratio change, negative = inhibition, most hits filed as inhibitors. HeLa LMNA splicing GFP/RFP minigene ratio, 48 h; active means well fitted inhibition curve with a large enough effect in the signal ratio, with a control signal flat, not every such curve was filed as active; inconclusive means small, poorly fitted or top-dose-only effect, or effect the other way, or a change in a side signal; the % refers to the signal ratio; further: potency means the concentration at half of the fitted maximal effect
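Read-out is the ratio of GFP to DsRed2 object intensity, acquired by 488 nm laser-scanning cytometry on HeLa lamin A-EGFP minigene reporter cells. Compound incubation 48 hrs at 37 °C in Opti-MEM with 2% FBS; DMSO 0.5% final.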
HPGD block: blocks human HPGD enzyme activity; P15428; Potency, µM, without a hit: at the top dose activity change, negative = inhibition, hits mostly inhibitors; AID 894; hit rate 4.3% among 150,000; purified HPGD, NADH fluorescence kinetic, PGE2 substrate; further: potency means the concentration at half of the fitted maximal effect
Target sequence (P15428 whole entry, looked up): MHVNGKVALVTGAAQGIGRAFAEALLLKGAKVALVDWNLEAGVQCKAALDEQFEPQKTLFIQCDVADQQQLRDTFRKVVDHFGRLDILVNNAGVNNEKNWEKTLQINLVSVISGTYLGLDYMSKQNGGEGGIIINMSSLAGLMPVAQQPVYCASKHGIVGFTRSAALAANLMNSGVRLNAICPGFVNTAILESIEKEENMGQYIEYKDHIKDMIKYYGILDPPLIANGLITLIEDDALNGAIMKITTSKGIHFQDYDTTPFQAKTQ
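20 nM HPGD preincubated 15 min at room temperature with compound in 50 mM Tris-HCl pH 8, 0.01% Tween 20. Started with 1 mM NAD+ and 30 uM prostaglandin E2; NADH fluorescence (360/450 nm) read 5 times over 30-s intervals, last minus first.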
12-hLO inh: 12-hLO (ALOX12) enzyme inhibition; P18054; purified 12-hLO, xylenol orange hydroperoxide absorbance; Potency, µM (top dose mostly 57.1 µM), for the others: at the highest dose activity change, negative = inhibition, hits mostly inhibitors; hit rate 0.12% among 150,000; active means well fitted inhibition curve with a large enough effect; inconclusive means small, poorly fitted or top-dose-only effect; further: potency means the concentration at half of the fitted maximal effect; nearly all actives have a fitted effect of over 55% in size
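Purified human 12hLO (150 nM), preincubated 15 min with compound, then 40 uM arachidonic acid for 30 min, room temperature, Hepes pH 7.0 with 0.01% Triton X-100. Hydroperoxide detected by ferrous iron/xylenol orange; 573/405 nm absorbance ratio gives reaction progress.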
PNC inhibitor: perinucleolar compartment assembly inhibition | hit rate 3.1% among 140,000 | activity change (PNC), negative = inhibition, % at 10 µM | AID 2417 | PC3M PTB-GFP, PNC prevalence imaging, 16 h; hits give low values;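 active means readout at or below -70, meaning at least 70% loss of cells showing the perinucleolar compartment, a nuclear body marking cancer cells; inconclusive means readout between -30 and a set limit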;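 further: plate controls were DMSO wells for no effect and camptothecin positive control wells for full effect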
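Read-out is percentage of cells bearing a perinucleolar compartment, from automated 20x imaging of fixed, Hoechst-stained PC3M PTB-GFP cells. Cells were seeded 4 h, then exposed 16 h to compound (23 nl of library stock) in duplicate plates.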
ALDH1A1 inh: ALDH1A1 (human) enzyme inhibition; Purified ALDH1A1, NADH fluorescence, propionaldehyde substrate; hit rate 7.3% among 220,000; AID 1030; P00352; Potency, µM (series often up to 75.3 µM), for the others: top-dose activity, negative = inhibition, usual class: inhibitors;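 further: potency means the concentration at half of the fitted maximal effect; plate controls were no enzyme wells and a reference inhibitor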
* marks the source's active call; other numbers are inactive results; ? = inconclusive; . = no result shown; ! = repeats disagree; [ ] = another dose, or the depositor's remark. Unless noted, the call rests on the fitted dose curve; in most records, active means well fitted inhibition curve with a large enough effect (not every such curve was filed as active); inconclusive means small, poorly fitted or top-dose-only effect, or another doubt; inactive means no such curve, though single readings can be large or run the other way. Unless noted, on the % scale 0 is the no-effect control and ±100 the full control effect.

SMILES	LMNA splice mod	HPGD block	12-hLO inh	PNC inhibitor	ALDH1A1 inh
O=C(NNC(=S)NC1CCCCC1)c1ccc(Cl)s1	?	.	.	.	-8%
O=C(C1CCC(CNS(=O)(=O)c2cccc3cccnc23)CC1)N1CCCC1 (configuration not stated)	-14%	6.3µM*	-2%	?	-8%
CCc1ccc(C2C(C#N)=C(N)SC(N)=C2C#N)s1	14%	28µM*	?	13	?
O=C(Nc1ccc(S(=O)(=O)Nc2ncccn2)cc1)c1cccc(Cl)c1	-6%[46 µM]	.	.	.	.
COc1ccc2[nH]cc(CCn3ccc(O)c(C/C=C/c4ccccc4)c3=O)c2c1	.	.	.	.	14µM*
CCCCN=C1NN=C(c2ccc3c(c2)OCCO3)CS1	14%[9.22 µM]	.	.	.	10µM*
Cn1cccc1C(=O)N1CCC2(CCCN(c3ccccc3)C2)CC1	.	-13%	-13%	.	?
CC(=O)c1cccc(NC(=O)CN2C(=O)c3cccnc3Sc3ccccc32)c1	-2%[46 µM]	.	.	.	.
Cc1ccc(S(=O)(=O)N2CCC(C(=O)O)(c3ccccc3)CC2)cc1	.	-4%	1%[11.4 µM]	.	1%[13.5 µM]
O=[N+]([O-])C1=C(Nc2cccc3ccccc23)CS(=O)(=O)C1	17%	20µM*	-7%	-11	?
COc1ccc(CCCO[C@@H](Cn2ccnc2)c2ccc(OC)cc2)cc1	.	-28%	-10%	.	?
Cc1ccc(-c2c(C(=O)NC(C)C)oc(=O)c3ccccc23)cc1	.	.	.	.	1.4µM*
NC(=O)c1ccccc1N=Cc1ccccn1	-4%	?	-1%	?	?
O=C(O)CC1(CC(=O)Nc2ccc(Br)cc2)CCCCC1	.	.	.	.	5%
COc1ccc(NS(=O)(=O)c2ccc(SC)cc2)cc1	-17%	-19%	-1%	25	0.16µM*
CCN=c1scc(-c2ccc3c(c2)NC(=O)CO3)n1N=C1CCCC1	?	16µM*	-8%	-10	?
Cc1nc2ccccn2c1C(=O)NC1CCCCC1	-2%	?	-1%	-105*	?
O=C1C(Nc2cccc(O)c2)=C(N2CCCCC2)C(=O)c2ccccc21	11%	-11%	2%	47	?
COCCSc1nnc(NC(=O)C2CCCO2)s1 (configuration not stated)	-1%	-8%	-4%	-24	5%
CCCCCOP(=O)(c1ccccc1)c1ccccc1	-9%	-4%	-1%	-108*	13%
CCC(Sc1nc2cc3c(cc2c(=O)n1Cc1ccco1)OCO3)C(=O)Nc1ccccc1OC (configuration not stated)	15%	-16%	2%	22	1.1µM*
CCc1ccc(/C=N/NC(=O)c2cc(C)on2)s1	4%	-18%	-2%	113	-3%
Cc1ccc(-n2nc(C)c(NC(=O)CCl)c2C)cc1C	?	-15%	-1%	47	?
Cc1ccc(C)n1-c1ccc(N2CCOCC2)cc1	0%	-25%	-7%	26	7.1µM*
O=C(CSc1nc2c(c(C(F)(F)F)n1)CCc1ccccc1-2)NCc1ccc(F)cc1	-2%	-8%	-4%	-119*	-2%
SMILES	LMNA splice mod	HPGD block	12-hLO inh	PNC inhibitor	ALDH1A1 inh
COc1cc(/C=C(/NC(=O)c2ccccc2)C(=O)Nc2ccccc2)c([N+](=O)[O-])cc1OC	9%	-3%	-19%	110	-15%
O=C(C1=C(O)C(=O)N(CCN2CCOCC2)C1c1ccccn1)c1cccs1 (configuration not stated)	0%	-5%	-12%	30	19µM*
c1ccc2nc(-c3nc4ccccc4o3)ccc2c1	1%	?	-2%	-107*	?
OC[C@H]1O[C@@H](n2cnc3c(N[C@H]4C[C@H]5CC[C@@H]4C5)ncnc32)[C@H](O)[C@@H]1O	.	.	.	.	-9%
CCN(CC)CCc1nc(-c2ccccc2)no1	?	-3%	2%[25.6 µM]	.	2%[20.9 µM]
COc1ccc(NC(=O)C=C(C)C)cc1Cl	6%	18µM*	-15%	32	-9%
CCOC(=O)c1nn(-c2ccc(F)cc2)c(=O)c2c(N)scc12	.	.	.	.	15%
CCc1ccc(Cn2c(CNS(=O)(=O)c3ccc([N+](=O)[O-])cc3)nc3cccnc32)cc1	-7%[46 µM]	.	.	.	.
